# Reference: PubChem BioAssay (Tox21)
# Values joined by “and” are separate entries in the source; they are usually repeats but may differ in a detail not shown here. Equal values may be shown once. Results filed as inconclusive are left out. Where a call stands in place of a potency, no number is given. The source holds several records for some structures; these can differ, active in one and inactive in another. Active and inactive are the calls of the source. Calls come from the whole dose curve; as a rule, active = well fitted curve in the direction sought with a large enough effect in the repeat runs; inconclusive = weak or mixed curves; inactive = no such curve, though single readings can be large; an effect the other way counts as inactive or inconclusive.
# Assays:
# [1] = qHTS assay for identifying genotoxic compounds that show differential cytotoxicity against isogenic chicken DT40 cell lines with known DNA damage response pathways - wild type cell line (AID 743012); settings: DT40 wild type chicken cells viability, CellTiter-Glo, 40 h; series mostly up to 68.4 µM; note: nearly all actives have a fitted effect of over 60% in size
# Procedure, shortened: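 Viability of DNA repair-proficient chicken DT40 cells was assessed by CellTiter-Glo luminescence following 40 h compound exposure at 37 C/5% CO2.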
# [2] = qHTS assay for identifying genotoxic compounds that show differential cytotoxicity against isogenic chicken DT40 cell lines with known DNA damage response pathways - Rev3 mutant cell line (AID 743014); settings: chicken DT40 Rev3-/- viability, CellTiter-Glo, 40 h; series mostly up to 68.4 µM; note: nearly all actives have a fitted effect of over 55% in size; note: potency is the fitted concentration of half-maximal effect
# [3] = qHTS assay for identifying genotoxic compounds that show differential cytotoxicity against isogenic chicken DT40 cell lines with known DNA damage response pathways - Rad54/Ku70 mutant cell line (AID 743015); settings: DT40 Rad54/Ku70 mutant viability, CellTiter-Glo, 40 h; series mostly up to 66.8 µM; note: nearly all actives have a fitted effect of over 60% in size
smiles,measurement,setting,value
CC(C)C(=O)OCC(C)(C)C(OC(=O)C(C)C)C(C)C (stereo not drawn),Potency,[1],inactive
same,Potency,[2],inactive and 19.3 µM (active)
same,Potency,[3],inactive
